This passage reports outcome and AC50 results from PubChem BioAssay (EPA / NIEHS).

In assay [1] the target is Nucleoli Translocation, AR (gene 367) (UniProt P10275). Put plainly: UPITT_HCI_U2OS_AR_TIF2_Nucleoli_Antagonist: University of Pittsburgh U2OS Androgen Receptor-Transcriptional Intermediary Factor 2 (AR-TIF2) Antagonism High Content Imaging Assay for Nucleoli Translocation (AID 2283997; active = hit-call score of the fitted dose curve at least 0.9, where 1 is the maximum). The gist of the method:
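An antagonist-mode imaging screen: engineered U2OS (AR-RFP, TIF2-GFP) exposed to 20 uM compound, 0.2% DMSO. Activity reflects nucleolar red fluorescence change relative to DHT baseline.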

Assay [2] shares this target. Put plainly: UPITT_HCI_U2OS_AR_TIF2_Nucleoli_Agonist: University of Pittsburgh U2OS Androgen Receptor-Transcriptional Intermediary Factor 2 (AR-TIF2) Agonism High Content Imaging Assay for Nucleoli Translocation (AID 2283998; active = hit-call score of the fitted dose curve at least 0.9, where 1 is the maximum). Put shortly: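 U2OS cells expressing RFP-tagged human AR and GFP-tagged TIF2; red fluorescence in nucleoli quantified by high-content imaging. Primary screen at 20 uM final (0.2% DMSO); concentration-response 0.195–50 uM (0.5% DMSO), fitted upward versus DMSO.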

The target of assay [3] is Ratio of Nucleoli Translocation and Cytoplasm, AR (gene 367) (UniProt P10275). In words: UPITT_HCI_U2OS_AR_TIF2_Nucleoli_Cytoplasm_Ratio_Antagonist: University of Pittsburgh U2OS Androgen Receptor-Transcriptional Intermediary Factor 2 (AR-TIF2) Antagonism High Content Imaging Assay for Ratio of Nucleoli Translocation and Cytoplasm (AID 2283999; active = hit-call score of the fitted dose curve at least 0.9, where 1 is the maximum;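 note: antagonists lower the DHT-driven ratio of nucleolar to cytoplasmic red signal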). The gist of the method: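 This antagonist-mode endpoint tracks AR-RFP localisation, the nucleolus-to-cytoplasm intensity ratio, in TIF2-GFP-coexpressing U2OS cells. DMSO stays at or below 0.5%; testing spans 20 uM single-dose and 0.195–50 uM series, with DHT setting the activity baseline.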
Chain of Ratio of Nucleoli Translocation and Cytoplasm, AR (gene 367) (P10275 whole entry, looked up): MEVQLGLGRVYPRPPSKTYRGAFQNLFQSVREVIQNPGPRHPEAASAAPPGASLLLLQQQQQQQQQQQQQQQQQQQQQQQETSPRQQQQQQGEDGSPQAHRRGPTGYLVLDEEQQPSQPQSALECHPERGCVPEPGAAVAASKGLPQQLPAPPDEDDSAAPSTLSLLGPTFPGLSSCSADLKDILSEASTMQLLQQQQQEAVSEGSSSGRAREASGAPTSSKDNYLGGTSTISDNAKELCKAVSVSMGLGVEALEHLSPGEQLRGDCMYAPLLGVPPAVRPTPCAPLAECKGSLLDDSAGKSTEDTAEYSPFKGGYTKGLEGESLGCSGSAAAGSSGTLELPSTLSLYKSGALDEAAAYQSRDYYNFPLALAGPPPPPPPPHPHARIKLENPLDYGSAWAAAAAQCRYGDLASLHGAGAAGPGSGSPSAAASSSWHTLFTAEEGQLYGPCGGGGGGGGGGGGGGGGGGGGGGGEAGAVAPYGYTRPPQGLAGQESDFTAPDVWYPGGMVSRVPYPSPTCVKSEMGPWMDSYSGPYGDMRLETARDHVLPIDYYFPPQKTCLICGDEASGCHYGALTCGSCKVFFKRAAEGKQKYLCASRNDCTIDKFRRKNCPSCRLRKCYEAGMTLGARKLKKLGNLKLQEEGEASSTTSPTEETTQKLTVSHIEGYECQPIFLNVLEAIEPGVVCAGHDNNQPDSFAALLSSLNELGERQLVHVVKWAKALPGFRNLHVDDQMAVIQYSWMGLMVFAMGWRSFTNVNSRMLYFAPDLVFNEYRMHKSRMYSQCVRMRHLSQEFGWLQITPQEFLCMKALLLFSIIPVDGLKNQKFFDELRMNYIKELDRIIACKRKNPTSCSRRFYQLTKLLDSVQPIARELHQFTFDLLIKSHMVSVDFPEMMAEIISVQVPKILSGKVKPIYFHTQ

Assay [4] has the same target. In words: UPITT_HCI_U2OS_AR_TIF2_Nucleoli_Cytoplasm_Ratio_Agonist: University of Pittsburgh U2OS Androgen Receptor-Transcriptional Intermediary Factor 2 (AR-TIF2) Agonism High Content Imaging Assay for Ratio of Nucleoli Translocation and Cytoplasm (AID 2284000; active = hit-call score of the fitted dose curve at least 0.9, where 1 is the maximum;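 note: hits raise the red nucleolar to cytoplasm ratio above vehicle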). The gist of the method:
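Primary screen at 20 uM final (0.2% DMSO), then triplicate confirmation and dose-response from 0.195 to 50 uM final (0.5% DMSO). Cells: U2OS with AR-RFP and TIF2-GFP. Endpoint is the nucleoli/cytoplasm red-fluorescence ratio, gain-of-signal vs DMSO.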

The nature of assay [5]: CCTE_Harrill_HTTr_Viability_MCF7: CCTE's 6-hour Cell Viability Assessment for the High-Throughput Transcriptomics (HTTr) Platform, in MCF-7 cells cultured in DMEM + 10% fetal bovine serum, Harrill Lab (AID 2284010). The gist of the method:
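Eight-point concentration series, six-hour exposure. Propidium iodide exclusion imaged to assess membrane integrity as a cytotoxicity readout; bidirectional fitting was done with DMSO as negative control and activity baseline.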

The nature of assay [6]: CCTE_Harrill_HTTr_Apoptosis_MCF7: CCTE's 6-hour Apoptosis Assessment for the High-Throughput Transcriptomics (HTTr) Platform, in MCF-7 cells cultured in DMEM + 10% fetal bovine serum, Harrill Lab (AID 2284011). Put shortly: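 MCF-7 cells in DMEM + 10% FBS exposed 6 h to chemicals over an eight-point dilution series. Caspase-3/7 activation imaged by high-content CellEvent Green staining; fitted bidirectionally versus DMSO.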

The nature of assay [7]: CCTE_Harrill_HTTr_CellCount_MCF7: CCTE's Cell Proliferation Assessment for the High-Throughput Transcriptomics (HTTr) Platform, Harrill Lab (AID 2284012; active = hit-call score of the fitted dose curve at least 0.9, where 1 is the maximum;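 note: intended direction is loss of nuclei count meaning fewer cells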). Put shortly: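 For this full-screen endpoint, MCF-7 cultures received eight compound dilutions for six hours. Well nuclei counts from Hoechst imaging were analyzed relative to DMSO.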
Assay [8] can be described thus: CCTE_Shafer_MEA_dev_firing_rate_mean: CCTE's Neural Network Formation Assay for Mean Firing Rate, Shafer Lab (AID 2284031). Put shortly: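 Extracellular spike frequency, AUC over DIV 5–12 recordings, in rat cortical neuron MEA cultures dosed from plating; loss direction vs DMSO.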
Assay [9] can be described thus: CCTE_Shafer_MEA_dev_per_burst_spike_percent: CCTE's Neural Network Formation Assay for Percent of Spikes in a Burst, Shafer Lab (AID 2284032).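 Note: fitted as a decrease in burst spike percentage below DMSO baseline.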 Put shortly: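 Value is trapezoidal AUC over recordings on days 5, 7, 9 and 12 of the well-mean fraction of spikes falling in single-electrode bursts; rat cortical cultures exposed continuously from plating, treatment renewed DIV 5 and 9, fitted downward against DMSO.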

Assay [10] in a line: CCTE_Shafer_MEA_dev_active_electrodes_number: CCTE's Neural Network Formation Assay for Number of Active Electrodes, Shafer Lab (AID 2284040; active = hit-call score of the fitted dose curve at least 0.9, where 1 is the maximum;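 note: potency for loss of active electrodes versus DMSO so lower counts are hits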). The gist of the method: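 Developing rat cortical networks on MEAs, exposed DIV 0–12. Value is the AUC of active-electrode counts (≥5 spikes/min) from days 5, 7, 9, 12, relative to DMSO.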
The nature of assay [11]: CCTE_Shafer_MEA_dev_burst_rate: CCTE's Neural Network Formation Assay for Burst Rate, Shafer Lab (AID 2284042). The gist of the method: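 Cells plated, treated day 0; recorded DIV 5, 7, 9, 12; fed and re-treated DIV 5, 9. Endpoint: bursts per recording time, active-electrode well mean, trapezoidal AUC, fitted in decreasing direction against DMSO baseline.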
Assay [12] can be described thus: CCTE_Shafer_MEA_dev_per_burst_interspike_interval: CCTE's Neural Network Formation Assay for Burst Interspike Interval, Shafer Lab (AID 2284044). Put shortly: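 Primary rat cortical neurons on 48-well MEA plates, exposed from day 0 through day 12, treatment renewed at DIV 5 and 9. Within-burst interspike interval recorded days 5, 7, 9, 12, well-averaged, summarised as AUC; negative fit versus DMSO.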

A short description of assay [13]: CCTE_Shafer_MEA_dev_burst_duration_mean: CCTE's Neural Network Formation Assay for Mean Burst Duration, Shafer Lab (AID 2284045). Put shortly: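 Network-formation assay in primary rat cortical neurons; treatment spans twelve days of development. Mean burst duration per well is integrated by trapezoidal AUC and fitted in the loss-of-signal direction against DMSO baseline.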

Assay [14] can be described thus: CCTE_Shafer_MEA_dev_interburst_interval_mean: CCTE's Neural Network Formation Assay for Mean Interburst Interval, Shafer Lab (AID 2284046).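 Note: well-mean interburst interval of bursting electrodes as AUC over four recording days; curve fitted for decrease in interburst interval relative to DMSO.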 The gist of the method:
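Developing rat cortical networks on 48-well MEAs receive compound from the day of plating. Burst intervals from each active electrode are averaged per well, and AUC over the recording days is fitted in the negative direction against DMSO.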

A short description of assay [15]: CCTE_Shafer_MEA_dev_inter_network_spike_interval_mean: CCTE's Neural Network Formation Assay for Mean Inter-network Spike Interval, Shafer Lab (AID 2284047). The gist of the method: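 Rat cortical cultures, 1.5 x 10^5 cells/well on 48-well MEA plates; continuous exposure days 0–12, medium and compound refreshed DIV 5, 9. Mean time between consecutive network-spike peaks; AUC across DIV 5/7/9/12; DMSO baseline, negative fitting direction.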

The nature of assay [16]: CCTE_Shafer_MEA_dev_network_spike_number: CCTE's Neural Network Formation Assay for Number of Network Spikes, Shafer Lab (AID 2284048).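 Note: synchronized bursts across electrodes counted on days 5 7 9 12 and integrated as AUC.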 Put shortly:
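Extracellular recordings from 16-electrode wells track network formation in rat cortical cultures under continuous treatment from plating. The endpoint is network spike number, expressed as AUC across DIV 5–12 relative to DMSO vehicle.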

The nature of assay [17]: CCTE_Shafer_MEA_dev_spike_duration_mean: CCTE's Neural Network Formation Assay for Mean Spike Duration, Shafer Lab (AID 2284051).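 Note: mean network spike duration pooled as area under curve over DIV 5 to 12 recordings; potency for a decrease in mean network spike duration versus DMSO.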 The gist of the method:
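Readout is the average length of network spikes, clustered firing across electrodes, summed over DIV 5, 7, 9 and 12 as area under the curve. Neurons from rat cortex developed networks on MEA plates under continuous 12-day exposure.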

Assay [18] in a line: CCTE_Shafer_MEA_dev_network_spike_duration_std: CCTE's Neural Network Formation Assay for Standard Deviation of Network Spike Duration, Shafer Lab (AID 2284052).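 Note: area under curve of spike duration SD across recording days 5 to 12; hits are decreases in network spike duration SD versus DMSO vehicle.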 Put shortly:
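Read-out is the trapezoidal area-under-the-curve across recordings made on days 5, 7, 9 and 12, fitted in the negative direction against DMSO baseline. Neurons were primary rat cortical cells treated from day 0, with treatment renewed at each feed.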

The nature of assay [19]: CCTE_Shafer_MEA_dev_per_network_spike_spike_number_mean: CCTE's Neural Network Formation Assay for Mean Number of Spikes in a Network Spike, Shafer Lab (AID 2284053). The gist of the method: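 Continuous twelve-day exposure of developing rat cortical networks grown over 16 microelectrodes per well; spontaneous firing is captured at four time points, and the per-network-spike spike number is integrated over development by trapezoidal AUC.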

Assay [20] is described as follows: CCTE_Shafer_MEA_dev_per_network_spike_spike_percent: CCTE's Neural Network Formation Assay for Percent of Spikes in a Network Spike, Shafer Lab (AID 2284054). The gist of the method:
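Developing networks of rat cortical neurons are dosed at day 0 and recorded extracellularly four times up to day 12. The endpoint is the area under the curve of percent spikes in network spikes, fitted in the negative direction relative to DMSO.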

A short description of assay [21]: CCTE_Shafer_MEA_dev_LDH: CCTE's Lactate Dehydrogenase Assay for Cytotoxicity in the Neural Network Formation Assay, Shafer Lab (AID 2284068; active = hit-call score of the fitted dose curve at least 0.9, where 1 is the maximum;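 note: exposure for twelve days from plating with re-dosing on DIV 5 and 9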). The gist of the method:
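Cytotoxicity companion to network-formation recordings: rat cortical neurons received compound over 12 days of development, re-dosed at DIV 5 and 9 feeds. Viability was inferred from LDH enzyme activity relative to DMSO.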

Assay [22] is described as follows: CCTE_Shafer_MEA_dev_AB: CCTE's Alamar Blue Assay for Cytotoxicity in the Neural Network Formation Assay, Shafer Lab (AID 2284083; active = hit-call score of the fitted dose curve at least 0.9, where 1 is the maximum;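 note: resazurin reduction fluorescence as viability of cultured neurons; twelve days of exposure from plating with re-dosing on DIV 5 and 9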). Put shortly:
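Fluorescent resazurin reduction serves as the viability read-out, with DMSO as negative control and baseline. Cells were primary rat cortical neurons grown on MEA plates and dosed from day 0 to day 12, treatment renewed on DIV 5 and 9.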

Assay [23] in a line: CCTE_Shafer_MEA_dev_mutual_information_norm: CCTE's Neural Network Formation Assay for Mutual Information Normalization, Shafer Lab (AID 2284091). Put shortly: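 Exposure of primary rat cortical neurons began at plating and ran to DIV 12, with full media and treatment renewal after DIV 5 and 9 recordings. Mutual information AUC (DIV 5–12) was analysed for loss versus DMSO.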

Assay [24] is described as follows: CCTE_Shafer_MEA_dev_correlation_coefficient_mean: CCTE's Neural Network Formation Assay for Mean Correlation Coefficient, Shafer Lab (AID 2284093).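 Note: well mean pairwise spike train correlation integrated as AUC over recording days 5 to 12; potency fitted for loss of correlation relative to DMSO vehicle wells.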 Put shortly: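 Read-out: well-mean correlation coefficient of spike trains between electrode pairs, collapsed over four recording days as trapezoidal area-under-the-curve. Developing rat cortical neuron networks grown on MEAs received test chemical continuously from plating.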

Structures are written as SMILES. Results filed as inconclusive are left out. Activity calls are given as the source filed them. Rule for the calls, unless noted: active = hit-call score of the fitted dose curve at least 0.9, where 1 is the maximum; inactive = score below 0.9.

Chain of Nucleoli Translocation, AR (gene 367) (P10275 whole entry, looked up): as above

With `ClC1=C(Cl)[C@]2(Cl)[C@H]3[C@H]([C@H](Cl)C(Cl)[C@@H]3Cl)[C@@]1(Cl)C2(Cl)Cl` (stereo not given in full), the result in assay [1], in assay [2], in assay [3], in assay [4], in assay [5] and in assay [6] was inactive.

For the molecule `CCCCC(CC)COC(=O)c1cc(Br)c(Br)c(Br)c1Br` (stereo not given), the result in assay [1], in [2], in [3], in assay [4], in assay [5] and in assay [6] was inactive. The molecule was classed as inactive in assay [7], in assay [8], in [11], in assay [12], in [13] and in [15]. The molecule was called inactive in assay [16], in assay [18] and in assay [23]. The AC50 was 18.8 µM (active) in assay [9]; 18.7 µM (active) in assay [10]; 16.8 µM (active) in [14]; 17.7 µM (active) in assay [17]; 18.8 µM (active) in assay [19]; 18.9 µM (active) in [20]. In addition, the figures for the AC50 in assay [21], in assay [22] and in assay [24] were 15.9 µM (active), 15.1 µM (active) and 18.8 µM (active), respectively.
